Some compounds were tested as several samples or in several runs, with calls that do not always agree. Calls of active or inactive are those of the source. Rule for the calls: active = hit-call score of the fitted dose curve at least 0.9, where 1 is the maximum; inactive = score below 0.9.

Read-out in one test: Interleukin-8 (IL8), CXCL8 (gene 3576)
The experiment in a line: BSK_SAg_IL8: BioMAP Diversity Plus: SAg Assay for Interleukin-8 (IL8) Biomarker Activity (AID 2283094). The note with it: primary human HUVEC with PBMC; actives raise or lower the signal. A digest of the protocol: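 Primary human endothelial cells with PBMC, exposed 24 h; IL-8 determined by ELISA, analysed bidirectionally relative to DMSO.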
Consider `CC[N+](CC)(CC)Cc1ccccc1`, for which the result was inactive.

For the compound `C=CC(C)(CCC=C(C)C)OC(C)=O` (configuration not stated), the result was inactive.

As for `COC1=CC(=O)C[C@@H](C)[C@]12Oc1c(Cl)c(OC)cc(OC)c1C2=O`, the outcome was inactive.

In the case of `CCCCC(CC)C(=O)OCCOCCOCCOCCOC(=O)C(CC)CCCC` (configuration not stated), the outcome was inactive.

Regarding `N=C(N)c1ccc(OCCCCCOc2ccc(C(=N)N)cc2)cc1`, the concentration at half-maximal activity (AC50) was 6.91 µM (active).

Regarding `O=C1NS(=O)(=O)c2ccccc21`, the outcome was inactive.

With `COCN(COC)c1nc(N(COC)COC)nc(N(COC)COC)n1`, the result was inactive.

Take `Cc1ccc(N=Nc2c(O)ccc3ccccc23)c(C)c1`: the outcome was inactive.

Read-out in another test: not listed separately
Kind of test: BSK_SAg_Proliferation: Cell Proliferation Assessment in the BioMAP Diversity Plus: SAg Assay (AID 2283095).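 Note: relative cell number as total protein by SRB absorbance in sub-confluent culture.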 The note with it: primary human HUVEC with PBMC. A digest of the protocol:
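A human primary co-culture of umbilical vein endothelium and blood mononuclear cells receives compound; relative cell number is quantified at 96 h by SRB staining and 560 nm absorbance, with DMSO-referenced bidirectional curve fitting.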
Regarding `CCCCCCCCCCCCOS(=O)(=O)O`, the outcome was inactive.

For the compound `CC(C)(C)c1ccc(O)c(O)c1`, the AC50 is 2.68 µM (active).

With `O=C(O)CCC(F)(F)C(F)(F)C(F)(F)C(F)(F)C(F)(F)F`, the result was inactive.

For `O=C(NCc1ncc(C(F)(F)F)cc1Cl)c1c(Cl)cccc1Cl`, the outcome was inactive.

Turning to `O=C(NO)c1ccccc1`, the outcome was inactive.

As for `Clc1ccc(Nc2nnc(Cc3ccncc3)c3ccccc23)cc1`, the outcome was inactive.

For `CCCCC=O`, the outcome was inactive.

As to `Oc1ccc(Cc2ccccc2O)cc1`, the outcome was inactive.

As for `O=C1OC2(c3ccccc31)c1cc(I)c(O)c(I)c1Oc1c2cc(I)c(O)c1I`, the outcome was inactive.

For `C=COC(=O)C(C)(C)CCCCCC`, the half-maximal activity concentration (AC50) is 30.7 µM (active).

For `NC(=NCCCCCCN=C(N)/N=C(\N)Nc1ccc(Cl)cc1)/N=C(\N)Nc1ccc(Cl)cc1`, the concentration at half-maximal activity (AC50) was 2.72 µM (active).

In the case of `C=CC(=O)OCCC(F)(F)C(F)(F)C(F)(F)C(F)(F)C(F)(F)C(F)(F)C(F)(F)C(F)(F)F`, the outcome was inactive.

As to `CCCCCCCCCCCC`, the AC50 was 36.6 µM (active) and the outcome was inactive.

Broadly, the AC50 is the concentration at which the activity in the assay is half-maximal.

The values above are taken from PubChem BioAssay (EPA / NIEHS).
